Assay outcomes: PubChem BioAssay, National Center for Advancing Translational Sciences (NCATS)
PNC assembly inh – High Content Assay for Compounds that inhibit the Assembly of the Perinucleolar Compartment; PC3M PTB-GFP, PNC prevalence imaging, 16 h; active compounds read low; activity change (PNC), negative = inhibition, % at 10 µM; 3.1% of 140,000 active; AID 2417, 2010;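 active = readout at or below -70, meaning at least 70% loss of cells showing the perinucleolar compartment, a nuclear body marking cancer cells; inconclusive = readout between -30 and a set limit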;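 also: plate controls were DMSO wells for no effect and camptothecin positive control wells for full effect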
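Read-out is percentage of cells bearing a perinucleolar compartment, from automated 20x imaging of fixed, Hoechst-stained PC3M PTB-GFP cells. Cells were seeded 4 h, then exposed 16 h to compound (23 nl of library stock) in duplicate plates.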
ALDH1A1 inh – qHTS Assay for Inhibitors of Aldehyde Dehydrogenase 1 (ALDH1A1); Purified ALDH1A1, NADH fluorescence, propionaldehyde substrate; Potency, µM (doses to about 75.3 µM), without a hit: at the top dose activity, negative = inhibition, hits mostly inhibitors; 7.3% of 220,000 active; AID 1030, 2008; active = well fitted inhibition curve with a large enough effect, not every such curve was filed as active; inconclusive = small, poorly fitted or top-dose-only effect, or another doubt; inactive = no such curve, though single readings can be large or run the other way;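 also: potency is read from the fitted curve at half-maximal effect; plate controls were no enzyme wells and a reference inhibitor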
Target sequence (P00352 whole entry, looked up): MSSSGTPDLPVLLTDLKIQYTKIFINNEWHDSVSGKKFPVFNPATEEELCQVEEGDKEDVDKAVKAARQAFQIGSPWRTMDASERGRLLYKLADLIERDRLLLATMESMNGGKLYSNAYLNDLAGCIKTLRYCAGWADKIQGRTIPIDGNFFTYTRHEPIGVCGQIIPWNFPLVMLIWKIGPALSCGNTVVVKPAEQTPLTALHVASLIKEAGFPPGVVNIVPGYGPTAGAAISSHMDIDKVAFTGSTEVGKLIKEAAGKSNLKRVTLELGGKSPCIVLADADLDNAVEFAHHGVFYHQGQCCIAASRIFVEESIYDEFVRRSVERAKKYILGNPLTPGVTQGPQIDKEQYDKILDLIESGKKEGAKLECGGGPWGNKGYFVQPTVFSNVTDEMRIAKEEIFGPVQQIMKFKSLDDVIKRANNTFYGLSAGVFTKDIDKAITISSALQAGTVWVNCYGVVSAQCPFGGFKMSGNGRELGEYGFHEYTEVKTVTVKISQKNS
HTT cytoprotect – qHTS Multiplex Assay to Identify Dual Action Probes in a Cell Model of Huntington: Cytoprotection (ATP); PC12 HTT-Q103 induced, cytoprotection, ATP luminescence, 40 h; Potency, µM (doses to about 56.4 µM), inactives show cytoprotection (ATP increase), hits mostly activators; 0.14% of 230,000 active; also: potency is read from the fitted curve at half-maximal effect; % of control where 0% means no effect; nearly all actives have a fitted effect of over 45% in size
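Cells were plated at 1500 per well in phenol red-free DMEM with 5% equine and 5% calf serum. Tebufenozide (100 nM final) and compounds were added, then ATPlite reagent, and luminescence was read.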
CBFb RUNX1 block – qHTS Assay for Compounds Blocking the Interaction Between CBF-beta and RUNX1 for the Treatment of Acute Myeloid Leukemia. Runt-related transcription factor 1 (Homo sapiens) + Core-binding factor subunit beta …. AlphaScreen CBFb-His/RUNX1-biotin binding, biochemical. Potency, µM (top dose mostly 59.8 µM), for the others: at the top dose activity, negative = inhibition, most hits filed as inhibitors. 230,000 tested, under 10 active; also: % of control where 0% means no effect
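Inhibition was taken as any reduction in AlphaScreen signal from the CBF-beta–RUNX1 pair (His and biotin tags, 30 nM each), measured after compound (15 min) and bead (90 min) incubations at room temperature.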
HPGD block – qHTS Assay for Inhibitors of HPGD (15-Hydroxyprostaglandin Dehydrogenase); 15-hydroxyprostaglandin dehydrogenase [NAD(+)] (Homo sapiens), P15428; purified HPGD, NADH fluorescence kinetic, PGE2 substrate; Potency, µM, inactives show top-dose activity change, negative = inhibition, usual class: inhibitors; 4.3% of 150,000 active; active = well fitted inhibition curve with a large enough effect, not every such curve was filed as active; inconclusive = small, poorly fitted or top-dose-only effect, or another doubt; inactive = no such curve, though single readings can be large or run the other way; also: potency is read from the fitted curve at half-maximal effect; % is scaled to controls: 0 for no effect and ±100 for the full control effect
Target sequence (P15428 whole entry, looked up): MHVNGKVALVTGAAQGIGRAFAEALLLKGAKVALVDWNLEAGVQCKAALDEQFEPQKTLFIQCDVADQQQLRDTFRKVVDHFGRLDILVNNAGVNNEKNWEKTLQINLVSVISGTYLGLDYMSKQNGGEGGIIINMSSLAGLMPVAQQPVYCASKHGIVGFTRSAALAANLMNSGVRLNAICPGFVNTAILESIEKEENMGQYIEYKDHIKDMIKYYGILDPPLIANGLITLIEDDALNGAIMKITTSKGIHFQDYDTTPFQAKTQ
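NADH formation kinetics: reaction with 30 uM PGE2 and 1 mM NAD+ (final), 20 nM enzyme, Tris-HCl pH 8 with Tween 20, after 15 min compound preincubation at room temperature. Fluorescence change, last versus first of five reads.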
HTT aggregate – qHTS Multiplex Assay to Identify Dual Action Probes in a Cell Model of Huntington: Aggregate Formation (GFP) | PC12 HttQ103-GFP aggregates, Acumen cytometry, 40 h | AID 1688, 2009 | Potency, µM (titrated, usually from 46.1 µM), for inactives: top-dose activity change, negative = inhibition, hits mostly inhibitors | 1.1% of 220,000 active; also: potency is read from the fitted curve at half-maximal effect; % is scaled to controls: 0 for no effect and ±100 for the full control effect; nearly all actives have a fitted effect of over 60% in size
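Quantitative HTS on tebufenozide-induced (100 nM) PC12 cells stably expressing polyQ103 Huntingtin exon 1–GFP. Reduction of bright GFP aggregates, detected by laser scanning cytometry after lysis, identified actives across the titration.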
Active calls of the source: *; ? = inconclusive; / = no result given; ! = a repeat was not active; [ ] = remark or other dose. In the library only some 11% were active in any assay of this set; here they are far more common. Unless noted, calls follow the shape of the dose curve; as a rule, active = well fitted curve in the direction sought with a large enough effect; inconclusive = small, poorly fitted or top-dose-only effect, or another doubt; inactive = no such curve, though single readings can be large; an effect the other way counts as inactive or inconclusive.

SMILES	PNC assembly inh	ALDH1A1 inh	HTT cytoprotect	CBFb RUNX1 block	HPGD block	HTT aggregate
CC[C@@H]1CN2CC[C@@H]1C[C@H]2[C@@H](O)c1ccnc2ccc(OC)cc12	/	/	27%	/	/	/
OC1(c2ccc(F)cc2)CC2CCC(C1)N2Cc1nnnn1C1CCCC1 (configuration not stated)	-7	2µM*	-32%[10 µM]	-1%	-2%	16%
CNC(=O)O/N=C/C(C)(C)S(C)=O (configuration not stated)	/	28µM*	2%	2%[21.7 µM]	-10%	/
O=c1c2ccccc2nc(-c2ccc([N+](=O)[O-])cc2)n1-c1ccccc1	-7	3.2µM*	?	-4%	-15%	?
Cc1ccc2c(c1)C1CN(C)CCC1N2C(=O)c1ccc(Br)o1 (configuration not stated)	-17	22µM*	16%[10 µM]	-7%	-16%	0%
COc1ccc(Cn2c(N)c(C(=O)NCc3ccco3)c3nc4ccccc4nc32)cc1OC	?	?	-38%[0.074 µM]	17%	?	?
N#CCCC#N	/	28µM*	?	0%[21.7 µM]	-10%	/
O=C(C1CCC(=O)N1C1CCCC1)N1CCC2(CC1)OCCO2 (configuration not stated)	-21	-7%	-2%	17%	-12%	-1%
O=NN(CCCl)C(=O)NCCCl	/	3.2µM*!	-26%	19%	-4%	?
CCON=O	/	/	8%	/	/	10%
O=C1CC(c2ccccc2)CC(O)=C1C=NCCN1CCN(C(=O)Cc2ccccc2)CC1 (configuration not stated)	36	-7%	6%[10 µM]	1%	-7%	26%
COc1cc2c(cc1OC)[C@]13CC[N@+]4(C)CC5=CCO[C@H]6CC(=O)N2[C@@H]1[C@@H]6[C@@H]5C[C@]34O	/	/	16%[10 µM]	/	/	/
Cc1ccc([N+](=O)[O-])cc1	/	-3%	-6%	9%[21.7 µM]	-16%	/
CCCCCC1CC(CC#CCN2CCOCC2)C(=O)O1 (configuration not stated)	?	6.3µM*	3%[10 µM]	-3%	0%	-3%
C=CCN1CCc2cccc3c2C1Cc1ccc(O)c(O)c1-3 (configuration not stated)	/	?	12%	-27%	?	/
Cc1cccc(-n2c(O)c(/C=N/Nc3nc4c(c(=O)n(C)c(=O)n4C)n3C)c(=O)[nH]c2=S)c1	-28	10µM*	19%[10 µM]	/	-28%	-20%
NC(=NCc1ccc(Cl)cc1)SCCCc1cnc[nH]1	/	14%	-175%	2%	-8%	/
CN[C@H]1[C@H](C)O[C@@H](O[C@@H]2C/C=C(/C)C/C(C)=C\C=C/CC[C@@H](C)CNC(=O)/C=C\C=C/[C@H]2C)C[C@@H]1O	/	/	-88%[10 µM]	/	/	/
NS(=O)(=O)C[C-]1C=C[CH]([Sb-]([Cl])([Cl])([Cl])([Cl])[Cl])C=C1.c1ccncc1 (configuration not stated)	/	3.5µM*	-3%[10 µM]	/	-10%	/
Cc1noc(NS(=O)(=O)c2ccc(NC(=O)CCCOc3ccc(Cl)cc3Cl)cc2)c1C	-11	3%	16%[10 µM]	-11%	25µM*	-8%
Cc1ccc2c(c1)[C@@H]1CN(C)CC[C@H]1N2	/	/	22%	/	/	-2%
C=CCN(CC=C)Cc1c[nH]c2ccccc12	-7	?	-52%	6%	-15%	?
O[N+]1=CC=CCC1=S.On1ccccc1=S.[Zn]	/	2.8µM*	-343%	-4%	?	/
CSc1ncc(/C=C2/C(=O)NC(=O)N(C)C2=O)cn1	5	-9%	2%	10%	-27%	-9%
FC(F)OC(F)(F)C(F)Cl (configuration not stated)	/	/	-12%	/	/	10%
SMILES	PNC assembly inh	ALDH1A1 inh	HTT cytoprotect	CBFb RUNX1 block	HPGD block	HTT aggregate
CCOC(=O)c1c(/N=C/c2c(O)n(-c3ccccc3F)c(=S)[nH]c2=O)sc2c1CCCC2	?	1.3µM*	-13%	-3%	22µM*	29%
O=C(Nc1ccc(OC(=O)N2CCCC2)cc1)N1CCOCC1	-100*	4%	-8%[10 µM]	-3%	-9%	20%
COc1ccc(-c2cc(C(F)(F)F)n3nc(C(=O)N4CCC5(CC4)OCCO5)cc3n2)cc1OC	-2	10µM*	-35%	6%	13µM*	0%
CC(=O)C(O)C(c1ccccc1)c1c(O)c2ccccc2oc1=O (configuration not stated)	/	/	/	19%	/	/
CCCN1C[C@H](C)N([C@H](c2ccc(C(=O)N(CC)CC)cc2)c2cccc(OC)c2)C[C@H]1C	/	3%	-31%	8%	-2%	/
O=C1/C(=C/c2cc([N+](=O)[O-])ccc2Cl)N2CCC1CC2	-11	?	-10%	-7%	-8%	-1%
CN(C)C1C(=O)C(C(N)=O)=C(O)[C@@]2(O)C(=O)C3=C(O)c4c(O)ccc(Cl)c4[C@](C)(O)C3CC12 (some centres not stated)	/	21%	4%	?	?	/
Cc1[nH]cnc1CCN	/	-2%	13%	5%	-10%	/
COCCN1C(=O)/C(=C/c2c(OC)cc(OC)cc2OC)C(=O)N(c2ccccc2)C1=O	/	/	15%[10 µM]	10%	/	-17%[9.22 µM]
COc1ccc(CCN(C)Cc2ccc(F)cc2F)cc1OC	?	?	-7%	-1%	-8%	-13%
C=CC1CC=CCC1 (configuration not stated)	/	22µM*	1%	19%[21.7 µM]	-10%	/
O=C(O)c1cccc([As]=[As]c2cccc(C(=O)O)c2)c1 (configuration not stated)	/	-7%[13.5 µM]	-13%[10 µM]	/	-3%	/
O=Nc1ccc(Nc2ccccc2)cc1	/	0.063µM*	?	-10%[21.7 µM]	-14%	/
Cc1ccc(C(=O)C2CN3CCC2CC3)cc1 (configuration not stated)	-27	28µM*	3%[1.9 µM]	5%	-10%	6%
COc1ccc(C2NCc3ccc4c(c3-n3cccc32)OCO4)cc1O (configuration not stated)	-108*	-6%	-11%[0.074 µM]	-9%	-12%	-7%
CCCCCOC(=O)c1ccccc1C(=O)OCCCCC	/	-4%	5%	29%[21.7 µM]	-4%	/
O=C(Cl)C(Cl)(Cl)Cl	/	-5%	-5%	11%[21.7 µM]	-2%	/
O=c1c2cc(Cl)cc(Cl)c2nc(CN2CCOCC2)n1-c1ccccc1F	?	14µM*	-4%[0.074 µM]	-5%	-16%	13%
C=C(CC1CC(O)[C@]2(C)OC3CC4OC5C[C@]6(C)O[C@]7(C)CCC8OC9C[C@]%10(C)OC%11C(C)=CC(=O)OC%11CC%10OC9C[C@@H](C)C8OC7CC6O[C@]5(C)C/C=C\C4OC3CC2O1)C(=O)O (some centres not stated)	/	4µM*	-20%[10 µM]	3%	/	1%[9.22 µM]
CCn1nc(-c2ccccc2)nc2c(=O)n(C)c(=O)nc1-2	-100*	?	-42%[10 µM]	/	-14%	8.9µM*
